Bioassay records as filed in PubChem.
HSP90 inh: inhibitors of HSP90 luciferase refolding in rabbit reticulocyte lysate | luciferase refolding luminescence, 3 h | actives 0.91% (n = 290,000) | inhibition, % at 5.6 µM;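 active = inhibition above the screen-wide mean plus 3 SD, computed separately per campaign, cut at about 16% in these data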;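 also: 0% = DMSO wells and 100% = 60 µM geldanamycin wells; inhibitors lower the luminescence because luciferase stays unfolded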
aDG glyco act: alpha-DG glycosylation activation; Pro5-aDG cells, alpha-DG glycosylation AlphaScreen (IIH6); 0% Pro5, 100% B10-LARGE cell signal; activation, % at 10 µM; actives 0.22% (n = 360,000); AID 624168;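 active = activation of at least 8% versus controls, or a plate z-score of at least 8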;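 also: Pro5 are CHO cells carrying HIG-tagged alpha-DG that lacks glycosylation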
LGR2 inh: blocks bursicon-induced cAMP signaling via Drosophila LGR2; inhibition, % at 9.99 µM; actives 0.35% (n = 380,000); HEK293 LGR2, CRE-luciferase, bursicon-stimulated, 4 h;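 active = drop in luminescence signal, shown as inhibition above about 50% in the replicate tests, limit read from the data, passing the limit was not always enough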;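 also: agonist challenge used bursicon conditioned medium at about half maximal strength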
LMP1 NFkB inh: Epstein-Barr LMP1 NF-kappaB reporter inhibition; inhibition, % at 12.5 µM; AID 504558; actives 0.69% (n = 350,000); LMP1-induced NF-kappaB luciferase reporter cells, luminescence; in the data active = inhibition above about 41%;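 also: 0% = neutral control wells and 100% = reference inhibitor control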
TWEAK Fn14 block: blocks TWEAK-Fn14 interaction in a reporter cell assay; TWEAK-stimulated Fn14 reporter cells, luciferase luminescence, 8 h; inhibition, % at 10 µM; actives 2% (n = 360,000); in the data active = inhibition above about 50%
TROY signal inh: inhibitors of TROY-dependent NF-kB signaling | Q293 LMP1-TROYcd NF-kB luciferase reporter, 4 h | inhibition, % at 10 µM | actives 0.98% (n = 360,000) | AID 1347056;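 active = compounds whose plate-normalised and pattern-corrected inhibition of the luciferase reporter signal at the single screening dose is 50% or more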
Starred values were filed as active, the others as inactive. In the library only some 2.6% were active in any assay of this set; here they are far more common.

Screening C/C=C(\C)C(=O)OC1[C@H](OC(C)=O)C2(CO)C(CC1(C)C)C1=CCC3C4(C)CCC(O[C@@H]5O[C@H](C(=O)O)[C@@H](O[C@@H]6O[C@H](CO)[C@@H](O)[C@H](O)[C@H]6O)[C@H](O)[C@H]5O[C@H]5O[C@H](CO)[C@@H](O)[C@H](O)[C@H]5O)[C@](C)(CO)C4CCC3(C)[C@]1(C)C[C@H]2O (stereo partly drawn) returned aDG glyco act 0, LMP1 NFkB inh 36, TWEAK Fn14 block 15 and TROY signal inh 87*.
`C[C@@H]1CN([C@@H](C)CO)C(=O)c2cc(NC(=O)Cn3cnnn3)ccc2O[C@@H]1CN(C)Cc1ccc(Oc2ccccc2)cc1` gave LGR2 inh -17.
Screening O=C1Nc2ccccc2Oc2cc([N+](=O)[O-])ccc21 returned HSP90 inh -6, aDG glyco act 0, LMP1 NFkB inh 11, TWEAK Fn14 block 26 and TROY signal inh -11.
`CCC(=O)NC(c1cc(Cl)c2cccnc2c1O)C1CC1` (stereo not drawn) gave aDG glyco act 0, LGR2 inh 20, LMP1 NFkB inh 40*, TWEAK Fn14 block 17 and TROY signal inh 4.
O=C(C[C@@H]1C=C[C@@H](NC(=O)NC2CCCCC2)[C@H](CO)O1)NCc1ccccc1 was read as LGR2 inh 0.
COCCNc1nc(Oc2cncc(Cl)c2)c2sccc2n1 was read as aDG glyco act 0, LGR2 inh 8, TWEAK Fn14 block 50* and TROY signal inh 27.
For COc1cccc(CNc2nc3cc(-c4cnn(Cc5ccccc5)c4)sc3c(=O)n2C)c1 the results were aDG glyco act 1, TWEAK Fn14 block 68* and TROY signal inh 20.
O=C(C[C@@H]1C[C@@H]2c3cc(NC(=O)C4CCOCC4)ccc3O[C@@H]2[C@H](CO)O1)NCc1ccc(Oc2ccccc2)cc1 was read as LGR2 inh 0.
For Cc1nc(N)nc(N)c1/C=C/C(C)(C)c1ccc(Cl)cc1 the results were HSP90 inh -1, aDG glyco act 0, LGR2 inh 38, LMP1 NFkB inh 46*, TWEAK Fn14 block 36 and TROY signal inh 36.
For CCc1[nH]nc(C(=O)NC2CCCc3c2cnn3-c2cc(C)cc(C)c2)c1C (stereo not drawn) the results were HSP90 inh 3, aDG glyco act 0, LGR2 inh -17, LMP1 NFkB inh -3, TWEAK Fn14 block -20 and TROY signal inh 58*.
For C=CCn1c(/N=C/c2ccc(N(C)C)cc2)nc2ccccc21 the results were HSP90 inh -3, aDG glyco act 0, LMP1 NFkB inh -10, TWEAK Fn14 block -4 and TROY signal inh 9.
Screening CC1=NN(C(=O)c2c(Br)cnn2C)C(O)(C(F)(F)F)C1 (stereo not drawn) returned HSP90 inh -2, aDG glyco act 0, LMP1 NFkB inh -13, TWEAK Fn14 block 72* and TROY signal inh -4.
CC1(C)CC(=O)C=C(NCCN2CCN(C(=S)Nc3ccccc3)CC2)C1 was read as HSP90 inh 1, aDG glyco act 0, LGR2 inh 3, LMP1 NFkB inh 70*, TWEAK Fn14 block 10 and TROY signal inh -11.
`Cc1ccc(C(=O)n2c(=S)nc3ccccn32)cc1` gave HSP90 inh 11.
`C=CC[C@@H](CC(=O)N(CCO)Cc1ccccc1)C(=O)NC[C@H](OC(=O)[C@@H](CC=C)Cc1ccc(F)cc1)c1ccccc1` gave aDG glyco act -1, LGR2 inh 3, LMP1 NFkB inh 14, TWEAK Fn14 block 52* and TROY signal inh 42.
Screening CO[C@@H]1CN(C)C(=O)c2ccc(NC(=O)C3CC3)cc2OC[C@H](C)N(C(=O)NC(C)C)C[C@@H]1C returned LGR2 inh 9.
Screening CCn1nccc1C(=O)Nc1cc(Cl)ccc1Cl returned HSP90 inh -2, aDG glyco act 0, LMP1 NFkB inh 6, TWEAK Fn14 block 40 and TROY signal inh 14.
For Cc1cccc(NCc2ccc(O)c3ncccc23)c1 the results were HSP90 inh 1, aDG glyco act 0, LGR2 inh inconclusive, LMP1 NFkB inh 8, TWEAK Fn14 block -3 and TROY signal inh -6.
CN1/C(=C/c2cc[n+](C)c3ccccc23)C=Cc2ccccc21 was read as HSP90 inh 4, aDG glyco act 1, LMP1 NFkB inh 47*, TWEAK Fn14 block 34 and TROY signal inh 19.
`N#Cc1ccccc1COc1ccc(/C=C/C(=O)O)cc1` gave HSP90 inh 12, aDG glyco act 1, LGR2 inh -15, LMP1 NFkB inh 25, TWEAK Fn14 block 74* and TROY signal inh 29.
CN(C)c1cccc(C(=O)OCC(=O)Nc2ccccc2-c2ccccc2)c1 was read as HSP90 inh -1, aDG glyco act 0, LGR2 inh -3, LMP1 NFkB inh 1, TWEAK Fn14 block -2 and TROY signal inh 21.
O=C(NNC(=O)c1cccs1)Nc1cccc(Cl)c1 was read as HSP90 inh -8, aDG glyco act 0, LMP1 NFkB inh -3, TWEAK Fn14 block -11 and TROY signal inh -21.
Screening C[C@@H](NC(=O)C[C@H]1CC[C@H]2[C@@H](COC[C@@H](O)CN2Cc2cc(F)ccc2F)O1)c1ccccc1 returned LGR2 inh 5.
`O=C(CCCN1C(=O)/C(=C/c2ccccc2Cl)SC1=S)N1CCCC1` gave HSP90 inh 9, aDG glyco act 0, LGR2 inh 29, LMP1 NFkB inh 7, TWEAK Fn14 block 58* and TROY signal inh 11.
`CCOc1ccccc1-c1c2cc(O)c(=O)cc-2oc2cc(O)c(O)cc12` gave HSP90 inh 0, aDG glyco act 0, LMP1 NFkB inh 9, TWEAK Fn14 block 74* and TROY signal inh 22.
COc1ccc(C2CC(O)(c3ccccc3)Oc3cc(OC)c(OC)c(OC)c32)cc1 (stereo not drawn) was read as aDG glyco act 0, LGR2 inh 8, LMP1 NFkB inh -1, TWEAK Fn14 block 5 and TROY signal inh -3.
COc1ccc2c3c([nH]c2c1)[C@@H](CO)N(S(C)(=O)=O)CC31CN(C(=O)c2cccnc2)C1 was read as LGR2 inh 5.
COCCNc1nc(NCc2ccccc2)nc2ccsc12 was read as aDG glyco act 1, LGR2 inh -10, TWEAK Fn14 block 24 and TROY signal inh 39.
`O=C(Nc1nnc(-c2ccc3c(c2)CCCC3)o1)c1c(F)cccc1F` gave HSP90 inh 6, aDG glyco act 0, LGR2 inh -14, LMP1 NFkB inh -6, TWEAK Fn14 block 53* and TROY signal inh 22.
Screening CC(=O)CC1c2cc(F)ccc2C=C(c2ccsc2)N1c1ccc(C#Cc2cncn2C)cc1 (stereo not drawn) returned aDG glyco act 1, LGR2 inh 17, TWEAK Fn14 block 14 and TROY signal inh -3.
Screening COc1cccc(/C=N/NC(=O)c2c(C)nc3ccc(Cl)cn23)c1O returned HSP90 inh -5, aDG glyco act 1, LGR2 inh 14, LMP1 NFkB inh 61*, TWEAK Fn14 block -32 and TROY signal inh -3.
For COc1ccc2c3c([nH]c2c1)[C@@H](CO)N(Cc1cccc(Cl)c1)CC31CN(C(C)=O)C1 the results were LGR2 inh -7.
For COc1cc2nc(NC(=O)c3ccco3)sc(=O)c2cc1OC the results were HSP90 inh -3, aDG glyco act 0, LGR2 inh 19, LMP1 NFkB inh 42*, TWEAK Fn14 block 71* and TROY signal inh -5.
